Structures are written as SMILES. Where “and” joins values, the source holds several entries; their conditions need not be identical. Equal entries are not always repeated. Inconclusive results are not listed. Where a call stands in place of a potency, no number is given. Calls of active or inactive are those of the source. The call rests on the fitted dose curve; in most records, active means well fitted activation curve with a large enough effect in the repeat runs; inconclusive means weak or mixed curves; inactive means flat fitted curve, though single readings scatter.
Potency means the concentration at half of the fitted maximal effect.

The assay can be described thus: A CellTox Green Cytotoxicity Assay to monitor cytotoxicity in HepG2 cells - 40 hour (AID 1224879). Further: nearly all actives have a fitted effect of over 40% in size. The note with it: CellTox Green fluorescence; series mostly up to 76.8 µM. From the text:
National Center for Advancing Translational Sciences [NCATS]
NIH Chemical Genomics Center [NCGC]
U.S. Environmental Protection Agency [EPA]
National Institutes of Environmental Health Sciences [NIEHS]
National Toxicology Program [NTP]
Cell-based models are critical for drug discovery. Determining the natural cytotoxic effects resulting from test compounds is an essential research activity. A CellTox Green Cytotoxicity Assay to monitor cytotoxicity in real time of continues cell culture during 40 hours of the compound treatment was used to screen Tox21 10K library compounds in HepG2 cells. CellTox Green Cytotoxicity Assay is a nonlytic, homogeneous, biofluorescent method to measure cytotoxicity in cell culture after experimental manipulation. The assay system uses a proprietary asymmetric cyanine dye that is excluded from viable cells but preferentially stains the dead cell's DNA. […] Viable cells produce no appreciable increases in fluorescence. Therefore, the fluorescence signal produced by the binding interaction with dead cell DNA is proportional to cytotoxicity.
The mixture of HepG2 cell suspension and reagents were dispensed at 600cells/6 ul/well in 1536-well tissue culture treated black solid bottom plates using a Multidrop dispenser. After the assay plates were incubated at a 37 C/5% CO2 incubator for 5 hours, 23 nL of compounds dissolved in DMSO, positive and negative controls was transferred to the assay plate by a pintool work station. The plates were incubated at 37 C for 40 hours. The fluorescence intensity were measured at 0h, 8h, 16h, 24h, 32h and 40h time points using ViewLux plate reader during compound treatment.
Consider `CC1(C)CC(=O)CC(C)(C)N1[O]`, for which the Potency result was “inactive”.
On the same count and under the same terms, the result for `Cc1ncc(C[n+]2csc(CCO)c2C)c(N)n1` reads “inactive”; that for `O=C(N/N=C/c1ccc([N+](=O)[O-])o1)c1cc([N+](=O)[O-])cc([N+](=O)[O-])c1O`, “inactive”.
As for `CCSCc1ccccc1OC(=O)NC`, the Potency result was “inactive”.
The same measure, in the same setting: as for `COc1ccc(C(O)(c2cncnc2)C2CC2)cc1` (stereo not given), the entry is “inactive”.
Take `CC1(C)[C@H](C(=O)O[C@H](C#N)c2cccc(Oc3ccccc3)c2)[C@@H]1C=C(Br)Br`: the Potency result was “inactive”.
Same read-out and setting: the result for `C[C@H]1O[C@H](OC2[C@@H](O)[C@@H](O)C(O)[C@H](O)[C@H]2O)[C@@H](N)C[C@@H]1N=C(N)C(=O)O` (stereo not given in full) reads “inactive”; that for `O=S(=O)(Cl)Cl`, “inactive”; that for `O=P(OCC(Br)CBr)(OCC(Br)CBr)OCC(Br)CBr` (stereo not given), “inactive”.
The same measure, in the same setting: the result for `C[C@@H]1C[C@@H]([C@H](O)CC2CC(=O)NC(=O)C2)C(=O)[C@@H](C)C1` reads “inactive”.
Still for that read-out and setting: as for `O=C(O)COc1cc(Cl)c(Cl)cc1Cl`, the entry is “inactive”; as for `C=CCOCC1CO1` (stereo not given), “inactive”; as for `C[C@]12CC[C@H]3[C@@H](CCC4=CC(=O)CC[C@@H]43)[C@@H]1CC[C@@H]2OC(=O)CCc1ccccc1`, “inactive”.
As for `CCOC(=O)C1OC1(C)c1ccccc1` (stereo not given), the Potency result was “inactive”.
The same measure, in the same setting: the result for `CCCCCl` reads “inactive”.
Still for that read-out and setting: the result for `O=C(CCl)CCl` reads 25.5 µM (active).
Still for that read-out and setting: as for `CN1CC[C@]23c4c5ccc(O)c4O[C@H]2[C@@H](O)C=C[C@H]3[C@H]1C5`, the entry is “inactive”.
With `CN(C)c1ccc(N=O)cc1`, the Potency is 34.8 µM (active) and 12.3 µM (active).
Consider `CCN(C(C)=O)c1cccc(-c2ccnc3c(C#N)cnn23)c1`, for which the Potency result was “inactive”.
The same measure, in the same setting: the result for `[Cl-].[Cl-].[Hg+2]` reads 24.4 µM (active) and 2.45 µM (active).
In the case of `CCOC(=O)c1cn2nc(OP(=S)(OCC)OCC)cc2nc1C`, the Potency entry was “inactive”.
Same read-out and setting: the result for `CCC[N+](CCC)(CCC)CCC` reads “inactive”; that for `NP(N)(=O)NC(=O)c1ccc(F)cc1`, “inactive”; that for `C=CC(C)(CCC=C(C)C)OC(=O)c1ccccc1N` (stereo not given), “inactive”.
Regarding `COCc1cnc(C2=NC(C)(C(C)C)C(=O)N2)c(C(=O)O)c1` (stereo not given), the Potency entry was “inactive”.
`Nc1c(Br)cc(Br)c2c1C(=O)c1ccccc1C2=O`: the cytotoxicity increase is -11% [at 15.8 µM] (inactive).
In the case of `C[C@H]1[C@@H]2Cc3ccc(O)cc3[C@@]1(C)CCN2C`, the Potency result was “inactive”.
Same read-out and setting: as for `O=C(O)C(F)(F)C(F)(F)C(F)(F)C(F)(F)C(F)(F)F`, the entry is “inactive”; as for `OC[P+](CO)(CO)CO`, “inactive”.
Regarding `O=[N+]([O-])/C=C/c1ccccc1`, the Potency is 12.5 µM (active).
On the same count and under the same terms, the result for `NC(=S)c1c(Cl)cccc1Cl` reads “inactive”; that for `O=C1NC(=O)C(=O)C(=O)N1`, “inactive”.
Still for that read-out and setting: the result for `CCC1CCC(=O)O1` (stereo not given) reads “inactive”; that for `N#CC(C#N)=C(C#N)C#N`, “inactive”; that for `CC(Cc1ccccc1)NCc1ccccc1Cl` (stereo not given), “inactive”.
Same read-out and setting: as for `CCCCCCCCCCCC[N+](C)(C)CCOc1ccccc1`, the figure is 12.3 µM (active) and 6.74 µM (active); as for `CC(CC(C(N)=O)(c1ccccc1)c1ccccc1)N(C)C` (stereo not given), “inactive”; as for `CCC1(C2=NCCN2)Cc2ccccc2O1` (stereo not given), “inactive”.
For the molecule `OCCSSCCO`, the Potency entry was “inactive”.
Still for that read-out and setting: as for `CN1C[C@H](C(=O)N[C@]2(C)O[C@@]3(O)[C@@H]4CCCN4C(=O)[C@H](Cc4ccccc4)N3C2=O)C=C2c3cccc4[nH]cc(c34)C[C@H]21`, the entry is “inactive”.

(Values after PubChem BioAssay (Tox21).)
